Test results published in paper PMC4336329 (PLoS ONE, 2015).
Out of some 310,000 compounds screened, about 14,000 (4.5%) showed an effect of 50% or more. Effects have a minus sign here. Only a selection was taken, and strong results are over-represented in it overall.

These molecules were tested against human ether-à-go-go-related gene (hERG) potassium channel (human, UniProt Q12809) (assay: primary screen, population patch clamp on CHO cells stably expressing hERG; higher = less effect of the substance).
Sequence of human ether-à-go-go-related gene (hERG) potassium channel (Q12809 whole entry, looked up): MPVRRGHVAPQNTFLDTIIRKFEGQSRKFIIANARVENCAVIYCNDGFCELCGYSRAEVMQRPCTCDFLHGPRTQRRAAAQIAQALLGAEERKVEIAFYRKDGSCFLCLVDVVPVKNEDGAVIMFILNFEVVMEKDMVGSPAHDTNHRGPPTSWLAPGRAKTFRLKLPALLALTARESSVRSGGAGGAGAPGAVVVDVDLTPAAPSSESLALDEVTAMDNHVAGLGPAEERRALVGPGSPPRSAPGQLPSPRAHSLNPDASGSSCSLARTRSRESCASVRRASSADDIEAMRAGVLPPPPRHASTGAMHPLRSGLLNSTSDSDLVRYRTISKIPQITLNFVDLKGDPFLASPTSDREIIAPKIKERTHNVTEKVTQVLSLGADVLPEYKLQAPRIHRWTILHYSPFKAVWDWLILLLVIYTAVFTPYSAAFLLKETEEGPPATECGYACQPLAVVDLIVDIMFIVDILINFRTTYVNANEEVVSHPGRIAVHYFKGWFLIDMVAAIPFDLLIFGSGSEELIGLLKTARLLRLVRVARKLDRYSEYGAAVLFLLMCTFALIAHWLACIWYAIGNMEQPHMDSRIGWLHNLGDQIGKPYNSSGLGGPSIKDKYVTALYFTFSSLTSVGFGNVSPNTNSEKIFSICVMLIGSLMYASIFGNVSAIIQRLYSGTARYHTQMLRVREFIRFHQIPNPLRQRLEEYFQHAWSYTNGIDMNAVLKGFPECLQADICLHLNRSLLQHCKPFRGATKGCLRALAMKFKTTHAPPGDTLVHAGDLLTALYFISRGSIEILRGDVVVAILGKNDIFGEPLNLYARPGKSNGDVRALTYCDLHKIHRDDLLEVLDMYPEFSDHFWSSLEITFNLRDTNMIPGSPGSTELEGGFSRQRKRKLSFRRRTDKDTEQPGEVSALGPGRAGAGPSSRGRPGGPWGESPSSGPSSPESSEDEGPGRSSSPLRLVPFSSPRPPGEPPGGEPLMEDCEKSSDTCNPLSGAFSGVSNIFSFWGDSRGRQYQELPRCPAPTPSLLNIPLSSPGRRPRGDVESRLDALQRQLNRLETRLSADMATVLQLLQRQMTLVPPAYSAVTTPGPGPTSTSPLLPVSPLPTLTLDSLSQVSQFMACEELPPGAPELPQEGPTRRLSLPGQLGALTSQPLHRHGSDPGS
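Further: peak tail current of the secondary pulse compared with the same well before compound.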

| SMILES | hERG current change (%, negative = inhibition) at 10uM |
| --- | --- |
| CS(=O)(=O)O.Cc1c(O)cccc1C(=O)N[C@@H](CSc1ccccc1)[C@H](O)CN1C[C@H]2CCCC[C@H]2C[C@H]1C(=O)NC(C)(C)C | -4.69% |
| CCOC(=O)C1CCN(CCC(=O)Nc2ccc(Br)c(C)c2)CC1 | -62.8% |
| CCOc1ccc(CNS(=O)(=O)c2c(C)nc3scc(C)n3c2=O)cc1OC | 8.99% |
| CC1(C)CC(=O)C=C(C(=O)NC2CCCc3c2cnn3-c2cc(F)cc(F)c2)O1 (centres unmarked) | -2.03% |
| Cc1cc(C)n(CC(=O)NNC(=O)C2CC(=O)N(Cc3ccccc3Cl)C2)n1 (centres unmarked) | 1.16% |
| Cc1nonc1NC(=O)CSc1nnc(-c2ccoc2C)n1-c1cccc(Cl)c1 | -77.9% |
| Cl.O=C(CCN1CCN(c2ccccc2F)CC1)c1ccc(Br)cc1 | -84.5% |
| CCn1c(SCc2ccc(C)cc2)nnc1C1CCN(S(=O)(=O)c2ccc(OC)cc2)CC1 | -64.5% |
| O=C(Cn1cnc([N+](=O)[O-])n1)NC1CC1 | 7.02% |
| C/C(=N/NC(=O)CN1CCN(Cc2ccccc2Cl)CC1)c1cccs1 | -17.8% |
| O=C(c1ccc(CS(=O)Cc2ccc(Cl)cc2)o1)N1CCN(c2ccccc2F)CC1 (centres unmarked) | -55.8% |
| O=C(NCc1ccco1)/C(=C\c1cccc([N+](=O)[O-])c1)NC(=O)c1ccco1 | -64.7% |
| O=C(C1CCOCC1)N1CCCC(N2CCN(c3cccc(C(F)(F)F)c3)CC2)C1 (centres unmarked) | -12.9% |
| COc1ccccc1N1CCN(C(=O)c2sc3ncn(CC(=O)N4CCC(C)CC4)c(=O)c3c2C)CC1 | -29.3% |
| COc1ccccc1N1CCN(C(=O)CCn2c(=O)[nH]c3ccsc3c2=O)CC1 | 8.71% |
| CCN(CC)c1ccc(-n2c(C)cc(C=O)c2C)cc1 | 6.33% |
| Cc1c(-c2ccccc2)oc2c(C(=O)N3CCN(c4ccccc4F)CC3)cccc2c1=O | -8.63% |
| COc1ccccc1CN1CCCC(C(=O)N2CCCCC2)C1.O=C(O)C(=O)O (centres unmarked) | 10.6% |
| Cc1ccc(C(C)C)c(OCC(=O)Nc2ccc3c(c2)nc(CCN2CCCCC2)n3C)c1 | -75.8% |
| O=S(=O)(Nc1ccncc1)c1ccc(Cl)c(Cl)c1 | 18.4% |

| SMILES | hERG current change (%, negative = inhibition) at 10uM |
| --- | --- |
| O=[N+]([O-])c1ccc(C2=CSC3=NCCN23)cc1 | -32.9% |
| COc1ccc(NC(=O)CN(C)C(=O)C2CC(=O)N(Cc3ccc(C)cc3)C2)cc1 (centres unmarked) | 4.41% |
| CN(CC(=O)Nc1ccc(F)cc1)C(=O)COC(=O)C1=COCCO1 | -20% |
| COCCCNC(=O)CN1C(=O)/C(=C\c2ccc(C)cc2)Sc2ccccc21 | -15.8% |
| Cc1ccc(S(=O)(=O)N(CC(=O)Nc2cccnc2)c2ccccc2C)cc1 | -16.4% |
| O=C(NCCNS(=O)(=O)c1ccccc1)N1CCOCC1 | 18.3% |
| O=C(COC(=O)C1CCN(c2ccc(C(F)(F)F)cn2)CC1)Nc1ccc(F)cc1[N+](=O)[O-] | 13% |
| Nc1nnnn1CC(=O)OCc1cccc(Br)c1 | -13.8% |
| Cc1ccc(C)c(S(=O)(=O)N2CCN(CC(=O)NC(=O)NCc3ccco3)CC2)c1 | -24.5% |
| CCC[N+]1(CC#CCC(c2ccccc2)c2ccccc2)CCCCC1.[Br-] | -66.7% |
| COc1ccc(C(C)(C)C)cc1NC(=O)c1cc(S(=O)(=O)N(C)C)ccc1N1CCCC1 | -60% |
| O=C(Nn1c(SCc2cccc([N+](=O)[O-])c2)nc2ccccc2c1=O)c1ccccc1 | -1.31% |
| CCOc1ccc(S(=O)(=O)N(CC(=O)NCc2ccncc2)c2ccc(C)cc2)cc1 | -56.5% |
| Cc1ccc(N2C(=O)C3C4C=CC(C4)C3C2=O)cc1C (centres unmarked) | 13.3% |
| O=C(NCC(=O)N(c1ccccc1)C(C(=O)NC1CCCCC1)c1ccncc1)c1ccco1 (centres unmarked) | 5.92% |
| CCOC(=O)c1c(-c2cccs2)csc1NC(C)=O | -1.29% |
| CN(C)Cc1c(O)ccc2occ(C(O)c3ccccc3)c12 (centres unmarked) | -2.08% |
| CC(=O)N1CC(C)Sc2ccc(S(=O)(=O)NCc3ccccc3Cl)cc21 (centres unmarked) | -8.78% |
| Cc1cccc(N(Cc2ccccc2)C(=O)c2ccc(C)c(S(=O)(=O)N3CCOCC3)c2)c1 | -17.6% |
| O=C(CSC1CN(C(c2ccccc2)c2ccccc2)C1)N/N=C/c1ccccc1 | 1.64% |

| SMILES | hERG current change (%, negative = inhibition) at 10uM |
| --- | --- |
| CC(C)c1ccc(S(=O)(=O)c2n[nH]n3c2nc(=O)c2ccccc23)cc1 | -16.7% |
| Cc1cc(C)cc(C(=O)NCC(=O)OCC(=O)c2c(N)n(C)c(=O)n(C)c2=O)c1 | 17.4% |
| Cc1cc(C)cc(N(CC(=O)Nc2ccc(C)cc2Cl)S(=O)(=O)c2c(C)[nH]c(=O)[nH]c2=O)c1 | -7.63% |
| COc1cccc(-n2c(SCC(=O)NC(C)(C)C)nnc2-c2ccoc2C)c1 | -64.5% |
| c1ccc(-c2cc(N3CCOCC3)nc(-c3ccccc3)n2)cc1 | -5.46% |
| O=C(Nc1ccc(Cl)c(Cl)c1)NC1CCS(=O)(=O)C1 (centres unmarked) | -8.07% |
| CCOC(=O)c1sc2c(c1C)c(=O)n(CCO)c(=O)n2Cc1ccccc1 | 4.88% |
| COC(=O)CSc1nnc(COc2ccc([N+](=O)[O-])cc2)n1C | -47.6% |
| CC1(c2nnc(-c3ccccc3)o2)CC(c2ccccc2)=NO1 (centres unmarked) | -11.6% |
| O=C(CSc1ccccc1)Nc1cccc(S(=O)(=O)N2CCOCC2)c1 | -25.4% |
| CCOc1cccc(C=NCCc2ccc(OC)c(OC)c2)c1O | 12.4% |
| O=C(Nc1ccc2c(c1)OCO2)Oc1ccccc1 | -7.16% |
| Cc1ccc(C(=O)N/C(=C\c2cn(S(=O)(=O)N(C)C)c3ccccc23)C(=O)NCCCN2CCOCC2)cc1 | -18.7% |
| Cc1nn(C)cc1C(=O)/C=C/c1ccc([N+](=O)[O-])cc1 | -12.4% |
| CC(=O)NC(CC(=O)OCC(=O)c1c(N)n(CC(C)C)c(=O)n(C)c1=O)c1ccccc1 (centres unmarked) | -3.32% |
| OCc1ccccc1N=c1ssnc1Cl | 15.9% |
| O=C1COc2ccc(NC(=O)N3CCN(c4ccc(F)cc4)CC3)cc2N1 | -79.8% |
| O=C(C1CC(=O)N(c2ccccc2)C1)N1CCN(c2ccccc2F)CC1 (centres unmarked) | -13.4% |
| CCn1c(CN2CCN(c3ccc(Cl)cc3)CC2)nc2ccccc21 | -55.3% |
